# Source: PubChem (National Center for Advancing Translational Sciences (NCATS))
# HT1080 IDH1KD tx = qHTS for induction of synthetic lethality in tumor cells producing 2HG: qHTS for the HT-1080-IDH1KD cell line; HT-1080 IDH1 knockdown viability, ATP luminescence, 48 h; 360,000 tested, 2% active; Potency, µM (top dose mostly 46.1 µM), for the others: at the highest dose activity, negative = toxicity, actives largely listed as cytotoxic;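 also: 0% = DMSO wells and -100% = cell-free medium wells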
#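 % activity derives from luminescence (CellTiter-Glo), normalised to DMSO and no-cell wells. HT-1080-IDH1KD cells, 750/well, had 48 h compound exposure at 37 °C.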
# HT1080NT lethal = qHTS for induction of synthetic lethality in tumor cells producing 2HG: qHTS for the HT-1080-NT fibrosarcoma cell line; Potency, µM (series often up to 46.1 µM), inactives show at the top dose activity, negative = less viability, usual class: cytotoxic; 360,000 tested, 1.6% active; HT-1080-NT fibrosarcoma viability, CellTiter-Glo ATP luminescence, 48 h;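 also: NT is the 2HG producing partner of a matched IDH1 knockdown line; 0% = DMSO-treated cells and -100% = media-only wells without cells; nearly all actives have a fitted effect of over 55% in size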
#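 Viability by CellTiter-Glo luminescence after 48 h compound exposure at 37C of HT-1080-NT cells (750/well, RPMI, 5% FBS). % activity scaled between DMSO wells and medium-only wells, then curve-fitted and categorized by curve class.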
# KB-3-1 cytotox = qHTS assay for MDR1-selective chemotherapeutics: Primary screen using the parental adenocarcinoma cell KB-3-1; 400,000 tested, 1.4% active; AID 1347075, 2019; Potency, µM (titrated, usually from 46.1 µM), most hits filed as cytotoxic; KB-3-1 viability, CellTiter-Glo ATP luminescence, 72 h; also: % is scaled to controls: 0 for no effect and ±100 for the full control effect; nearly all actives have a fitted effect of over 60% in size
#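 Cytotoxicity measured as CellTiter-Glo luminescence after 72 h at 37 C. Compound titrations were pinned onto drug-naive KB-3-1 parental adenocarcinoma cells grown in DMEM with 10% FBS, and normalized data fitted to concentration-response curves.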
# KB-V1 MDR tox = qHTS assay for MDR1-selective chemotherapeutics: Primary screen using the drug-selected MDR subline cells KB-V1; KB-V1 MDR cells viability, CellTiter-Glo, 72 h; 400,000 tested, 3.4% active; Potency, µM (top dose mostly 46.1 µM), most hits filed as cytotoxic; AID 1347076, 2019; also: % is scaled to controls: 0 for no effect and ±100 for the full control effect; nearly all actives have a fitted effect of over 60% in size
#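 In this primary screen, KB-V1 cells overexpressing P-gp are incubated with library compounds (lowest to highest concentration) for 72 h at 37 degrees C before a luminescent ATP viability read.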
# MCF10A rereplic = A quantitative high throughput screen for small molecules that induce DNA re-replication in MCF 10a normal breast cells. Potency, µM (series often up to 46.1 µM), inactives show top-dose activity, positive = re-replication, most hits filed as activators. AID 624296, 2012. MCF 10A DNA re-replication, Hoechst nuclear intensity, 48 h. 350,000 tested, 2.9% active; also: % of control where 0% means no effect; nearly all actives have a fitted effect of over 50% in size
# SW480 rereplic = A quantitative high throughput screen for small molecules that induce DNA re-replication in SW480 colon adenocarcinoma cells | SW480 DNA re-replication, Hoechst DNA content imaging, 48 h | Potency, µM (titrated, usually from 46.1 µM), for inactives: top-dose re-replication activation, actives largely listed as activators | 340,000 tested, 1.8% active; also: % of control where 0% means no effect; nearly all actives have a fitted effect of over 55% in size
#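 DNA re-replication was detected as more nuclei of elevated Hoechst intensity after 48 hr exposure to compound (23 nL pinned per well of 250 cells).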
# An asterisk follows results filed as active; i = inactive; ? = inconclusive; / = not tested or not shown; ! = repeats disagree; [ ] = remark or other dose. This is a sample that favours compounds with a hit; in the whole collection about 8% have one here. Calls follow the shape of the dose curve; as a rule, active = well fitted curve in the direction sought with a large enough effect; inconclusive = small, poorly fitted or top-dose-only effect, or another doubt; inactive = no such curve, though single readings can be large; an effect the other way counts as inactive or inconclusive. Potency is read from the fitted curve at half-maximal effect.
SMILES,HT1080 IDH1KD tx,HT1080NT lethal,KB-3-1 cytotox,KB-V1 MDR tox,MCF10A rereplic,SW480 rereplic
CC(C)(C)c1ccc(-n2ncc3c2CCCC3NC(=O)CCN2CCCC2=O)cc1 (centres undefined),18.4µM*,?,i,i,-1.2%,-13.1%
Cc1ccc(S(=O)(=O)c2nc(C)c3c(n2)CCC3)cc1,1.5%,-3.3%,i,i,-2.4%,-0.5%
CCC(Sc1nc(-c2ccccc2)[nH]c1S(=O)(=O)c1ccc(C)cc1)C(=O)O (centres undefined),/,/,i,i,/,/
Cc1cc(C)cc(NC(=O)N2CCN(C(=O)c3nsc4ccccc34)CC2)c1,/,/,i,i,/,/
O=S(=O)(c1ccccc1)c1nc(Nc2ccccc2N2CCOCC2)sc1Cl,-24.5%,?,i,20.6µM*,2.8%,0.5%
Cc1cc(NC(=O)CSc2nc3ccccc3c(=O)n2C2CCCC2)no1,1.84µM*,?,?,1.3µM*,1.3µM*,1.3µM*
Cc1ccc(CNC(=O)C2CCC(CNc3nc(=S)[nH]c4ccccc34)CC2)cc1 (centres undefined),-4.7%,-2.7%,?,i,23.1µM*,13.7%
COc1cc(C(=O)N2CCN(CCc3ccccn3)CC2)cc(OC)c1OC,/,/,i,i,/,/
CCOC(=O)C1=C(c2cccc(Oc3ccccc3)c2)NC(=S)NC1C (centres undefined),-8.1%[9.24 µM],?,?,16.4µM*,?,-2.0%
CCCCn1nnnc1C1(C)CCC(=O)N1CCCn1ccnc1 (centres undefined),?,?,13µM*,i,/,/
O=C(CSc1nnc(Cn2nnc3ccccc32)o1)N(Cc1ccc(F)cc1)c1ccccc1,?,0.282µM*,5.17µM*,?,17.3%,-2.3%
COc1ccc(C2=CC(=O)OC(C)(c3ccccc3)O2)cc1 (centres undefined),-25.8%,-16.3%,i,16.4µM*,?,?
Oc1ccc(/C=N/n2c3ccccc3c3ccccc32)cc1,23.1µM*,?,i,i,?,13.8%
CN(CC(=O)Nc1ccc(F)c(F)c1F)C(=O)CC1CCCCC1,-9.5%,-2.8%,i,14.6µM*,-5.3%,-6.7%
CC[n+]1c(C)cc2c(sc3ccccc32)c1C,?,5.17µM*,2.59µM*,i,19.0%,-6.7%
COC(=O)CCn1cnc2onc(-c3cc(F)cc(F)c3)c2c1=O,/,/,i,i,/,/
Cc1ccc(O)c(NC(=S)NC(=O)c2ccc(-c3ccc(Cl)cc3)o2)c1,?,?,i,i,6.51µM*,25.6%
O=C(C[n+]1ccccc1Cl)c1ccc(F)cc1,/,/,i,i,/,/
CC(=O)Oc1ccc2c3c(c(=O)oc2c1C)CCCC3,-0.4%,-11.2%,?,?,20.6µM*,-63.4%
COc1cc(NC(=O)c2nc3cc(C)c(C)cc3n(C)c2=O)cc(OC)c1OC,/,/,i,i,/,/
CC(=O)c1cc(-c2ccccc2)n(CCC(=O)Nc2nc3c(C)cccc3s2)c1C,/,/,i,i,/,/
COc1ccccc1N1CCN(C(c2ccccc2)c2nnnn2Cc2ccccc2)CC1 (centres undefined),/,/,?,i,/,/
CCOCCc1nn2c(=O)cc(COC(=O)C(CC)c3ccccc3)nc2s1 (centres undefined),/,/,i,i,/,/
CCCCn1c(=N)c(S(=O)(=O)c2ccc(Cl)cc2)cc2c(=O)n3cccc(C)c3nc21,/,/,i,?,/,/
Cc1cc(C)cc(NC(=O)Cn2nnc(C(=O)NCc3ccccc3Cl)c2N)c1,?,?,i,i,7.0%,19.8%
SMILES,HT1080 IDH1KD tx,HT1080NT lethal,KB-3-1 cytotox,KB-V1 MDR tox,MCF10A rereplic,SW480 rereplic
CC(=NNc1nc2ccccc2o1)c1ncccn1,1.16µM*,?,1.84µM*,?,?,?
CC(=O)N(C1=C(N2CCOCC2)C(=O)c2ccccc2C1=O)c1ccc(C(=O)O)cc1,-4.3%,-11.9%,i,i,?,4.11µM*
Cc1noc2ncc(C(=O)c3cc(F)ccc3O)cc12,9.4%,-3.7%,i,i,-1.2%,-13.4%
O=S(=O)(NCC(c1ccco1)N1CCN(c2ccccc2)CC1)c1ccc(F)cc1 (centres undefined),-10.1%,-5.2%,i,23.1µM*,?,-1.8%
FC(F)(F)c1ccccc1NC(=S)N1CCCC1,-1.8%,-4.1%,i,i,-8.1%,?
COc1ccccc1-n1cnc(N)c1C(=O)c1ccccc1,25.9µM*,?,i,i,?,14.6µM*
CC(C)c1ccccc1NC(=O)CCc1nc2ccccc2s1,-2.2%,-0.2%,i,18.4µM*,?,1.8%
Cc1ccc(S(=O)(=O)c2nnn(CC(=O)Nc3ccccc3C)c2N)cc1C,/,/,i,i,/,/
Cc1ccc2oc(-c3cc(NC(=O)CC(C)C)ccc3Cl)nc2c1,/,/,i,i,/,/
COc1ccc2sc(-c3ccc(S(C)(=O)=O)cc3)c(C#CCO)c2c1,-27.4%,?,i,?,?,1.4%
O=C(NC1CCN(C(=O)N2c3ccccc3Sc3ccccc32)CC1)c1ccccc1Cl,?,?,i,?,-12.8%,-1.2%
COC(=O)c1sc2cccc(F)c2c1S(=O)(=O)N1CCN(c2cccc(OC)c2)CC1,/,/,i,i,/,/
Cc1onc(-c2ccccc2Cl)c1C(=O)OCc1cnc(Cl)s1,-3.8%,-4.0%,i,?,23.1µM*,3.9%
Cc1nn(-c2ccccc2)c2sc(C(=O)NC3CC3)cc12,-26.5%,-22.6%,i,i,11.6µM*,2.2%
c1ccc(-n2ncc3c(NCc4ccco4)ncnc32)cc1,?,?,i,i,12.6µM*,20.6µM*
